PubChem BioAssay (Tox21)
Records with an inconclusive call do not appear. Where a call stands in place of a potency, no number is given. Active and inactive are the calls of the source. Calls follow the shape of the dose curve; as a rule, active = well fitted inhibition curve with a large enough effect in the signal ratio in the repeat runs (not every such curve was filed as active); inconclusive = weak or mixed curves, or effect the other way; inactive = flat fitted curve, though single readings scatter; the % refers to the signal ratio.

Experiment: cAMP Responsive Elements (CRE) small molecule antagonists, cell-based qHTS assay (AID 1963591)
Conditions: CRE-bla HEK293T, beta-lactamase FRET ratio; series mostly up to 92.4 µM
Text: U.S. Tox21 Program National Center for Advancing Translational Sciences [NCATS] Division of Preclinical Innovation [DPI] U.S. Environmental Protection Agency [EPA] National Institutes of Environmental Health Sciences [NIEHS] National Toxicology Program [NTP] U.S. Food and Drug Administration [FDA] Tox21 Assay Overview: CREB (cyclic-AMP Responsive Element Binding Protein) is a cellular transcription factor. It binds to certain DNA sequences called cAMP Responsive Elements (CRE) and regulates the transcription of the genes. […] This cell line can be used to find agonists/antagonists of the cyclic AMP signaling pathway. The activation of the report gene under culture conditions can be detected by fluorescence intensity. This cell line has been used to screen the Tox21 10K compound library to […].
Tox21 Assay Protocol Summary: CRE-bla Hek 293T cells were suspended in assay medium (DMEM containing 10% dialyzed FBS, 0.1 mM NEAA, 1 mM sodium pyruvate and 25 mM HEPES) and dispensed at 2,000 cells/4 uL /well into 1536-well black wall/clear bottom plates using a Multidrop Combi (ThermoFisher Scientific, Waltham, MA) dispenser. After the assay plates were incubated at 37 C/5% CO2 for 18 hrs, 23 nL of compounds dissolved in DMSO, positive controls or DMSO only was transferred to the assay plate by a pintool workstation (Kalypsys, San Diego, CA), followed by addition of 1 […] uL of 1.25uM NKH477 (0.25 uM as final concentration) in assay medium using a Flying Reagent Dispenser (Aurora Discovery, San Diego, CA). The plates were incubated at 37 C and 5% CO2 for 3 hrs. Then 1 uL of LiveBLAzer B/G FRET substrate (Invitrogen, Carlsbad, CA) was added to each well using Bioraptr Flying Reagent Dispenser (FRD, Aurora Discovery, San Diego, CA). The plates were incubated at room temperature for 2 h.
Potency is read from the fitted curve at half-maximal effect.

SMILES	Potency
CCCOC(=O)CCCCC(=O)OCCC	inactive
CCO[C@H](Cc1ccc(OCCc2ccc(OS(C)(=O)=O)cc2)cc1)C(=O)O	inactive
CCCc1ncc(C[n+]2ccccc2C)c(N)n1	inactive
CCOC(=O)[C@@H](C)Oc1ccc(Oc2nc3ccc(Cl)cc3o2)cc1	inactive
Cc1c(N)cccc1N	inactive
CC(C)C=O	inactive
SCCOCCOCCS	inactive
O=C1Nc2ccc([N+](=O)[O-])cc2C1=O	inactive
Cc1cccc(NC(=S)N(C)C)c1	inactive
CC1=C(Br)C(=O)C(Br)=C/C1=C(/c1ccccc1S(=O)(=O)O)c1cc(Br)c(O)c(Br)c1C	inactive
Cc1cc(C)c(C)c(C)c1	inactive
O=[N+]([O-])C1(Br)COCOC1	inactive
C/C=C/C(=O)C1=C(C)CCCC1(C)C	inactive
Nc1ccn([C@@H]2O[C@H](CO)[C@@H](O)[C@@H]2O)c(=O)n1	inactive
CCCCO	inactive
O=C(NCC(O)CO)c1c(I)c(C(=O)NCC(O)CO)c(I)c(N(CCO)C(=O)CO)c1I (stereo not given)	inactive
CC1(C)[C@H](C(=O)O)N2C(=O)C[C@H]2S1(=O)=O	1.33 µM (active)
C[C@@H](N)C(=O)O	inactive
O=C(O)C(=O)Cc1ccccc1	inactive
C[N+]1(C)CCC(OC(=O)C(O)(c2ccccc2)C2CCCC2)C1 (stereo not given)	inactive

SMILES	Potency
Cc1c(Nc2ncccc2C(=O)O)cccc1C(F)(F)F	inactive
CC(C)Cc1ccc(CC(=O)O)cc1	inactive
CCCCNC1CC(C)(C)NC(C)(C)C1	inactive
CCCCCCCC/C=C/CCCOC(C)=O	inactive
CC/C=C1/OC(=O)c2ccccc21	inactive
Oc1cccc(-c2c3nc(c(-c4cccc(O)c4)c4ccc([nH]4)c(-c4cccc(O)c4)c4nc(c(-c5cccc(O)c5)c5ccc2[nH]5)CC4)C=C3)c1	inactive
COc1ccc(CCO)cc1	inactive
CCOCC(C)O (stereo not given)	inactive
COc1cc(S(=O)(=O)Nc2ccccc2)c(OC)cc1N	inactive
COc1cccc(N)c1	inactive
CC(=O)c1c(C)c([N+](=O)[O-])c(C(C)(C)C)c([N+](=O)[O-])c1C	inactive
CN(C)c1ccc(C2(c3ccc(N(C)C)cc3)OC(=O)c3cc(N(C)C)ccc32)cc1	inactive
O=CC=C(c1ccccc1)c1ccccc1	24.5 µM (active)
C1CCOC1	inactive
N=C(N)S(=O)O	inactive
CC/C=C\CCCCCCCCCCOC(C)=O	inactive
COc1cc(NS(=O)(=O)c2ccc(N)cc2)nc(C)n1	inactive
CC(C)(C)C(O)/C=C/c1ccc2c(c1)OCO2 (stereo not given)	inactive
CCOC(=O)/C=C/c1ccccc1	inactive
COc1ccc2c(c1)c(CC(=O)OC/C=C(\C)CC/C=C(\C)CCC=C(C)C)c(C)n2C(=O)c1ccc(Cl)cc1	inactive
